A selection: hits, their analogues and other compounds. The true share with any hit is near 3.8%.
TGFb SMAD3 inh: blocks TGF-b signaling. AID 588855. HepG2 CAGA-GFP TGF-b/SMAD3 reporter, GFP fluorescence, 18 h; TGF-beta stimulated, 500 pg/mL final. Potency, µM (highest dose often 46.1 µM), hits mostly inhibitors. 410,000 tested, 1.2% active; further: nearly all actives have a fitted effect of over 65% in size
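GFP signal (ex488/em500-530) from TGF-beta-stimulated HEPG2 CAGA-GFP cells, 500 pg/mL final, 18 h at 37 degrees C in DMEM plus 1% FBS, normalized to unstimulated and DMSO-stimulated controls.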
A549 tox: A549 cytotoxicity, counter-screen for Nrf2 inhibitors | A549 ARE-Fluc cells, CellTiter-Fluor viability, 18-24 h | Potency, µM (titrated, usually from 46 µM), usual class: inhibitors | 390,000 tested, 0.16% active | AID 504648
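Cytotoxicity counterscreen: CellTiter-Fluor fluorescence was measured in A549 ARE_Fluc cells after 18-24 h of compound exposure in a concentration series. The subsequent BugLite luminescent read reports ARE-luciferase activity.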
HepG2 tox: counter-screen for TGF-b inhibitors: cytotoxicity in HepG2 cells; HepG2 CAGA-GFP viability, ATP luminescence, 18 h; Potency, µM (highest dose often 46.1 µM), usual class: cytotoxic; 410,000 tested, 0.76% active
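HepG2 CAGA-GFP cells (1000/well, DMEM with 1% FBS) received compound, then TGF-beta at 500 pg/mL final, and were incubated 18 hours at 37 degrees C. Viability was read by CellTiter-Glo luminescence. Media-only wells were set as complete cell-killing and DMSO as no toxicity.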
ATXN2 expr inh: reduces ATXN2 reporter expression in HEK-293 cells; HEK-293 ATXN2-luciferase reporter, luminescence, 24 h; Potency, µM (top dose mostly 57 µM), hits mostly inhibitors; 360,000 tested, 0.72% active; AID 1745845; further: nearly all actives have a fitted effect of over 55% in size
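ATXN2-luciferase reporter cells (luciferase flanked by upstream and downstream ATXN2 gene portions) were treated 24 h at 37 °C with compounds at up to 57 uM. SteadyGlo luminescence gave expression; GF-AFC fluorescence gave viability.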
Nrf2 block: blocks Nrf2 signaling; Potency, µM (highest dose often 46 µM), hits mostly inhibitors; 360,000 tested, 2.1% active; A549 ARE-Fluc reporter, luciferase luminescence, 18-24 h; AID 504444; further: nearly all actives have a fitted effect of over 60% in size
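Reporter: ARE-Fluc in A549. Exposure: 18-24 h, 37 °C, 5% CO2, 5% FBS OPTI-MEM. Readouts: fluorescent cytotoxicity (CellTiter-Fluor), then luminescent Nrf2 signal after BugLite.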
S2 tox: viability counter-screen for ATXN expression inhibitors; S2 cells (HEK-293 line with an ATXN2-luciferase reporter) viability, CellTiter-Fluor protease fluorescence, 24 h; Potency, µM (series often up to 56.7 µM), actives largely listed as cytotoxic; 400,000 tested, 0.49% active; AID 651635; further: nearly all actives have a fitted effect of over 40% in size
Of the large screens only hits and unclear results are named; the others gave an inactive call; ! = a repeat was not active. The call rests on the fitted dose curve; in most records, active means well fitted curve in the direction sought with a large enough effect; inconclusive means small, poorly fitted or top-dose-only effect, or another doubt; inactive means no such curve, though single readings can be large; an effect the other way counts as inactive or inconclusive.

COc1ccc(NC(=O)/C(C#N)=C/c2cc(C)n(-c3ccc(N4CCOCC4)c([N+](=O)[O-])c3)c2C)cc1	ATXN2 expr inh inconclusive, Nrf2 block 6.5µM, S2 tox inconclusive
CC(=O)c1c(C)oc2ccc(NS(=O)(=O)c3ccc(F)cc3C)cc12	TGFb SMAD3 inh inconclusive, Nrf2 block inconclusive
O=C(Oc1ccc(Br)cc1C(=O)/C=C/c1ccccc1F)c1ccco1	TGFb SMAD3 inh 16µM, ATXN2 expr inh inconclusive, S2 tox inconclusive
Cc1cccc(N2CCN(C(=O)COc3ccc4c(C)cc(=O)oc4c3C)CC2)c1C	TGFb SMAD3 inh inconclusive, Nrf2 block 16µM
COc1ccc(Nc2nnc(-c3ccc(C)c(S(N)(=O)=O)c3)c3ccccc23)cc1	TGFb SMAD3 inh inconclusive, Nrf2 block inconclusive
CCOc1ccccc1-c1c2cc(O)c(=O)cc-2oc2cc(O)c(O)cc12	TGFb SMAD3 inh 2.8µM, A549 tox 18µM, ATXN2 expr inh inconclusive, Nrf2 block inconclusive (no result: S2 tox)
Cc1nc(N2CCN(c3ccccn3)CC2)c2c(C)c(C(=O)N3CCN(c4ccccc4F)CC3)sc2n1	ATXN2 expr inh inconclusive, Nrf2 block inconclusive, S2 tox inconclusive
Cc1cc(N)ccc1NC(=O)CN1CCCC1	none
COc1ccc(NC(C)C(=O)N/N=C/c2ccc([N+](=O)[O-])s2)cc1 (stereo unspecified)	TGFb SMAD3 inh 12.6µM, A549 tox inconclusive, HepG2 tox 17.8µM, ATXN2 expr inh inconclusive, Nrf2 block 20.6µM, S2 tox inconclusive
COc1ccccc1C(=O)Nc1ccc(S(=O)(=O)N2CCC(C)CC2)cc1	Nrf2 block 23µM
CCOC(=O)C1CCN(C(=O)c2ccc(OCC(=O)Nc3cccc(C(F)(F)F)c3)c(OC)c2)CC1	TGFb SMAD3 inh inconclusive, ATXN2 expr inh inconclusive, Nrf2 block 14.6µM
c1nc(NCC2CCCO2)c2[nH]cnc2n1 (stereo unspecified)	none (no result: Nrf2 block)
CC(NC(=O)Cn1c(NCCO)nc2ccccc21)C1CC2CCC1C2 (stereo unspecified)	none (no result: ATXN2 expr inh)
Cc1ccccc1CN1C(=O)c2ccccc2S1(=O)=O	none
CN(C)C(CNC(=O)c1cc(S(=O)(=O)N(C)Cc2ccccc2)ccc1Cl)c1ccco1 (stereo unspecified)	Nrf2 block 15µM
COc1ccc(S(=O)(=O)NCCCCC(=O)O)cc1C(=O)O	TGFb SMAD3 inh inconclusive, Nrf2 block 16.4µM
CC(C)(C)OC(=O)C(C)(C)O/N=C(\C(=O)O)c1csc(N)n1	Nrf2 block inconclusive, S2 tox inconclusive
CCC(CC)COC(=O)C(C#N)c1nc2ccccc2nc1N1CCN(CC)CC1 (stereo unspecified)	TGFb SMAD3 inh inconclusive, A549 tox inconclusive, ATXN2 expr inh inconclusive, S2 tox 28µM
CCOC(=O)CCc1c(C)nc2cc(-c3cc(OC)cc(OC)c3)[nH]n2c1=O	none
COC(=O)/C(=C\c1cccnc1)NC(=O)c1ccc(OCc2ccccc2)cc1	Nrf2 block 16µM
CCc1oc(C(=O)OC)cc1CSC(=N)N	HepG2 tox 16µM
CCOC(=O)/C(=C/c1ccc(N2CCC(c3ccccc3)=N2)cc1)C(C)=O	ATXN2 expr inh 1.89µM, Nrf2 block inconclusive (no result: S2 tox)
O=C1NC[C@@H](CCCCN2C[C@H](Cc3ccccc3)N(CCc3ccc(O)cc3)C(=O)C2=O)N(CC2CCCCC2)C1=O	none (no result: TGFb SMAD3 inh, A549 tox, HepG2 tox, Nrf2 block)
Fc1ccc(Nc2nc(SCc3cccc(Cl)c3)nc3ccccc23)cc1	TGFb SMAD3 inh inconclusive (no result: ATXN2 expr inh, Nrf2 block, S2 tox)
CC(=O)c1ccc(N2CCN(S(=O)(=O)c3ccc4c(c3)C(Cl)(Cl)C(=O)N4)CC2)cc1	TGFb SMAD3 inh 22µM (no result: A549 tox, Nrf2 block)
CC(C)(C)C(=O)NC(=S)NNC(=O)c1ccc(-c2ccccc2)cc1	TGFb SMAD3 inh 10µM, A549 tox inconclusive, Nrf2 block 2.9µM, S2 tox inconclusive (no result: ATXN2 expr inh)
CCCCCc1cc(=O)oc2c(C(CCN3CCCC(C)C3)c3ccc(OC)cc3)c(OC)cc(OC)c12 (stereo unspecified)	TGFb SMAD3 inh inconclusive, A549 tox inconclusive, HepG2 tox 11.2µM, ATXN2 expr inh inconclusive, Nrf2 block inconclusive (no result: S2 tox)
O=C(NCC(c1cccnc1)N1CCc2ccccc21)c1ccc(F)cc1 (stereo unspecified)	TGFb SMAD3 inh inconclusive, Nrf2 block inconclusive (no result: ATXN2 expr inh, S2 tox)
O=C(COC(=O)Cc1ccccc1F)Nc1ccc(F)cc1F	HepG2 tox 3.5µM
O=C(Nc1cccc([N+](=O)[O-])c1)c1ccncc1	TGFb SMAD3 inh inconclusive
CC1(C2CC2)NC(=O)N(CC(=O)Nc2ccccc2-c2ccccc2)C1=O (stereo unspecified)	none
O=C(c1ccc2c(=O)n(C3CCCC3)c(=S)[nH]c2c1)N1CCCCCC1	TGFb SMAD3 inh inconclusive, Nrf2 block 16µM
CC(CCl)n1c(=O)c2ccccc2n1C(=O)c1ccccc1 (stereo unspecified)	none (no result: TGFb SMAD3 inh, A549 tox, HepG2 tox, Nrf2 block)
Cc1ccc(S(=O)(=O)/N=c2\ccc(Cl)cn2C(F)F)cc1	none (no result: ATXN2 expr inh, S2 tox)
C[C@H](CO)N1C[C@H](C)[C@@H](CN(C)Cc2ccc(Cl)c(Cl)c2)Oc2c(NC(=O)CCC(F)(F)F)cccc2C1=O	TGFb SMAD3 inh 13µM, ATXN2 expr inh inconclusive, Nrf2 block 18µM, S2 tox inconclusive
CCNC(=O)C1CCCN(C(=O)c2ccc(C#N)cc2)CC1 (stereo unspecified)	none (no result: A549 tox, Nrf2 block)
O=C(NCCc1csc(-c2ccc(Cl)cc2)n1)c1ccco1	ATXN2 expr inh 14µM!, Nrf2 block inconclusive
CC(C)=CCC/C(C)=C/COc1c2ccoc2cc2oc(=O)ccc12	none (no result: ATXN2 expr inh, S2 tox)
O=S(=O)(c1ccc(F)cc1)N1CCN(c2nc(-c3ccccc3)nc3cc(Cl)ccc23)CC1	none (no result: ATXN2 expr inh, S2 tox)
COc1ccc(-n2c(=O)c3c4c(sc3n(Cc3ccccc3Cl)c2=O)CCC4)c(OC)c1	S2 tox inconclusive
N#CC(C#N)=C1C=CC=CN1/C(=C\c1ccccc1)C(=O)c1cccs1	none
Nc1ccc(O)c2c1C(=O)c1ccccc1C2=O	A549 tox inconclusive, S2 tox 20µM
NC(=O)c1ccc(/C=N/O)nc1	none (no result: ATXN2 expr inh)
